# The source made the active and inactive calls. The calls were made as follows: active = hit-call score of the fitted dose curve at least 0.9, where 1 is the maximum; inactive = score below 0.9.
# Legend:
# [1] = biological target: Transcription factor E2F1 (Homo sapiens) (UniProt Q01094); experiment: ATG_E2F_CIS: Attagene CIS-FACTORIAL HepG2 Assay for human E2F Transcription Factor 1 (AID 2282935); settings: HepG2 Attagene cis-reporter, E2F reporter RNA transcripts; actives raise or lower the signal
# Sequence of Transcription factor E2F1 (Homo sapiens) (Q01094 whole entry, looked up): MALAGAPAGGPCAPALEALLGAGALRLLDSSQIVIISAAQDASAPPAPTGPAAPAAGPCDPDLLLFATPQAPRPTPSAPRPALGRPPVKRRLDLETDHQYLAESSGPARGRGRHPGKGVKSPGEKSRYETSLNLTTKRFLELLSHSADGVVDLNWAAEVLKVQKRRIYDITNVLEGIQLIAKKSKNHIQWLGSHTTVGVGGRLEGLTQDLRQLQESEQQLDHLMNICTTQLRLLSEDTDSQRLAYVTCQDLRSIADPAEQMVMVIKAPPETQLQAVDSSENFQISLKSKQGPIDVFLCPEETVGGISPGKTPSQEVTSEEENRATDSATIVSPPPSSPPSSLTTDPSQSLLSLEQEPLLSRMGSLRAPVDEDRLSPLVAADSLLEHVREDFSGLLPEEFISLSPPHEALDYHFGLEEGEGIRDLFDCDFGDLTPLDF
# Procedure, shortened: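 HepG2 cells transiently transfected with multiplexed cis-element reporter units, dosed for 24 h. Reporter mRNA measured by RT-PCR, 6-FAM primer-extension labeling, HpaI digestion and capillary electrophoresis; bidirectional fit versus DMSO baseline.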
# [2] = ATG_EGR_CIS: Attagene CIS-FACTORIAL HepG2 Assay for human Early Growth Response 1 (EGR1) (AID 2282938); settings: HepG2 Attagene CIS-FACTORIAL EGR reporter mRNA; actives raise or lower the signal
# Procedure, shortened: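 HepG2 cells transiently transfected with cis-promoter-driven multiplexed reporter transcription units; reporter mRNA measured 24 h after compound dosing by RT-PCR, 6-FAM primer extension, HpaI digestion and capillary electrophoresis. Bidirectional fit versus DMSO baseline.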
# [3] = ATG_M_19_CIS: Attagene CIS-FACTORIAL HepG2 Assay for M19 Transcription Factor (Internal Marker) (AID 2282939); settings: HepG2 Attagene CIS-FACTORIAL M19 internal marker reporter; actives raise or lower the signal
# Procedure, shortened: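 Chemical-treated HepG2 (24 h) with MRTU constructs; reporter transcripts detected by fluorescent RT-PCR fragment analysis on capillary electrophoresis. Internal background marker, DMSO as baseline.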
# [4] = ATG_ERE_CIS: Attagene CIS-FACTORIAL HepG2 Assay for Estrogen Response Element (ERE) (AID 2282940); settings: HepG2 ERE cis-reporter, Attagene RNA transcript; actives raise or lower the signal
# Procedure, shortened: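 Human liver cells (HepG2) bearing transiently transfected, promoter-regulated reporter units were exposed 24 h. Reporter mRNA induction was detected by capillary electrophoresis of labelled RT-PCR products and fitted bidirectionally to DMSO.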
# [5] = ATG_Ets_CIS: Attagene CIS-FACTORIAL HepG2 Assay for human Erythroblast Transformation Specific (ETS) (AID 2282941); settings: HepG2 ETS cis-reporter transcription, actives raise or lower the signal
# Procedure, shortened: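 Human HepG2 hepatoma cells were transiently transfected with promoter-driven reporter constructs and treated for 24 hours. Reporter transcripts were quantified by RT-PCR with fluorescent primer extension; bidirectional curve fitting used DMSO as reference.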
# [6] = biological target: Hepatocyte nuclear factor 3-beta (Homo sapiens) (UniProt Q9Y261); experiment: ATG_FoxA2_CIS: Attagene CIS-FACTORIAL HepG2 Assay for human Forkhead box A2 (FOXA2) (AID 2282942); settings: HepG2 cis-reporter transcription factor activity, 24 h; actives raise or lower the signal
# Sequence of Hepatocyte nuclear factor 3-beta (Homo sapiens) (Q9Y261 whole entry, looked up): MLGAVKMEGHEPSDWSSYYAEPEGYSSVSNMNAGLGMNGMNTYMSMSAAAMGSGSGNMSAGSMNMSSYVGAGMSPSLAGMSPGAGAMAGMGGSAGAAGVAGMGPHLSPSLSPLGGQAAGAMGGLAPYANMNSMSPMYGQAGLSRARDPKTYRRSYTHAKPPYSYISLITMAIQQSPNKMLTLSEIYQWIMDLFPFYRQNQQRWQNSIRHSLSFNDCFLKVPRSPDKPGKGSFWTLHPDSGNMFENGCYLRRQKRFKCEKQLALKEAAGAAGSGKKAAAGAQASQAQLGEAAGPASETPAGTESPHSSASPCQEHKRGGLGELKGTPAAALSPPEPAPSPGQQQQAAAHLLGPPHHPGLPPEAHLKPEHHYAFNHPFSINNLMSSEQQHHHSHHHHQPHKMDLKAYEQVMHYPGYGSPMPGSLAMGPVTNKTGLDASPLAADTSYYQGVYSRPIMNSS
# Procedure, shortened: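 HepG2 cells transiently transfected with multiple cis-regulated reporter transcription units, dosed for 24 h. Reporter mRNA measured by RT-PCR, 6-FAM labelling, HpaI digestion and capillary electrophoresis; bidirectional fitting against DMSO baseline.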
# [7] = ATG_FoxO_CIS: Attagene CIS-FACTORIAL HepG2 Assay for human Forkhead box O (FoxO) (AID 2282943); settings: HepG2 Attagene cis-reporter, FoxO element, mRNA; actives raise or lower the signal
# Procedure, shortened: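 HepG2 cells transiently transfected with cis-promoter-driven multiple reporter transcription units; 24 h after chemical dosing, reporter mRNA quantified by RT-PCR, fluorescent primer extension, HpaI digestion and capillary electrophoresis. Bidirectional fitting versus DMSO baseline.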
# [8] = ATG_GATA_CIS: Attagene CIS-FACTORIAL HepG2 Assay for human GATA Binding Protein (AID 2282944); settings: HepG2 GATA cis-element reporter, Attagene multiplex mRNA; actives raise or lower the signal
# Procedure, shortened: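 Transfected cis-reporter HepG2 cells were treated with chemicals for 24 hours. Total RNA was then converted to cDNA, amplified with reporter-specific primers and analysed by fluorescent capillary electrophoresis, using DMSO-treated wells as baseline.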
# [9] = ATG_GLI_CIS: Attagene CIS-FACTORIAL HepG2 Assay for human Zinc Finger Protein GLI1 (AID 2282945); settings: HepG2, Attagene cis-factorial reporter mRNA, GLI element; actives raise or lower the signal
# Procedure, shortened: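 HepG2 cells transiently transfected with cis-promoter multiplexed reporter units report endogenous transcription factor activity. After 24 h chemical exposure, reporter mRNA was quantified by RT-PCR, 6-FAM labelling, HpaI digestion and capillary electrophoresis, with bidirectional fitting against DMSO.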
# [10] = ATG_ISRE_CIS: Attagene CIS-FACTORIAL HepG2 Assay for human Interferon Regulatory Factor 1 (IRF1) binding to an Interferon-Stimulated Response Element (ISRE) (AID 2282948); settings: HepG2 ISRE cis-reporter (Attagene), mRNA transcription readout; actives raise or lower the signal
# Procedure, shortened: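 Cell-based cis-reporter assay; HepG2; 24 h exposure; reporter mRNA by RT-PCR plus capillary electrophoresis fluorescence; activity in either direction scored relative to DMSO.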
# [11] = ATG_M_32_CIS: Attagene CIS-FACTORIAL HepG2 Assay for M32 Transcription Factor (Internal Marker) (AID 2282949); settings: HepG2 Attagene cis-factorial M32 reporter, mRNA; actives raise or lower the signal;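 also: background control marker of the multiplexed CIS panel rather than a real target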
# Procedure, shortened: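 Following 24 h chemical exposure of HepG2 cells transiently expressing cis-promoter reporter constructs, reporter transcript levels were determined by RT-PCR with fluorescent labelling and capillary electrophoresis, then fitted bidirectionally against DMSO.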
# [12] = ATG_M_06_CIS: Attagene CIS-FACTORIAL HepG2 Assay for M06 Transcription Factor (Internal Marker) (AID 2282950); settings: HepG2 Attagene CIS-FACTORIAL M06 internal marker reporter; actives raise or lower the signal
# Procedure, shortened: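 Cells (HepG2, transiently carrying cis-driven reporter units) receive chemical for 24 h before RNA isolation. Reporter cDNA is PCR-amplified, FAM-labelled by primer extension, HpaI-digested and sized on a capillary analyser.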
# [13] = biological target: Hypoxia-inducible factor 1-alpha (Homo sapiens) (UniProt Q16665); experiment: ATG_HIF1a_CIS: Attagene CIS-FACTORIAL HepG2 Assay for human Hypoxia Inducible Factor 1 (HIF1A) (AID 2282951); settings: HepG2 Attagene cis-factorial HIF1a reporter transcription; actives raise or lower the signal
# Sequence of Hypoxia-inducible factor 1-alpha (Homo sapiens) (Q16665 whole entry, looked up): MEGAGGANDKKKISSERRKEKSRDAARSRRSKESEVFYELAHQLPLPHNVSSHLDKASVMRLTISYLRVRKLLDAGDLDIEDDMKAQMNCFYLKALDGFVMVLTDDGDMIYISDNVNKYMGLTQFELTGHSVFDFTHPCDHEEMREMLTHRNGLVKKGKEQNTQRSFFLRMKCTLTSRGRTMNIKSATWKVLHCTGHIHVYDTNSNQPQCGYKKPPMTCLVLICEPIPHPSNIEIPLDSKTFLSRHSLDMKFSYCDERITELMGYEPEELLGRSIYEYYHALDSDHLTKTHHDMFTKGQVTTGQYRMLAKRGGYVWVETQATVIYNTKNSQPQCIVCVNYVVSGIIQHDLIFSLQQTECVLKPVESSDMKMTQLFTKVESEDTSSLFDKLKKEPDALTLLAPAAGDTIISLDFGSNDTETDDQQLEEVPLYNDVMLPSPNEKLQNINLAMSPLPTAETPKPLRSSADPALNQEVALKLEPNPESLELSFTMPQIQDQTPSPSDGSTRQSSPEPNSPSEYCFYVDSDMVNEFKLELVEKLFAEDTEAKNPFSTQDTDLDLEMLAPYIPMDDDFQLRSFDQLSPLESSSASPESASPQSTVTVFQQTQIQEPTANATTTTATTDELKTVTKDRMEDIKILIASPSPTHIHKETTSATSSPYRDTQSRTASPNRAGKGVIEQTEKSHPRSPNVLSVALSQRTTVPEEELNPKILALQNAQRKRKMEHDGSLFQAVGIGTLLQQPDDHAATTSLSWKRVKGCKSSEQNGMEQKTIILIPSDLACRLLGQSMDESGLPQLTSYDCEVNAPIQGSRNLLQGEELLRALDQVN
# Procedure, shortened: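 HepG2 cells transiently transfected with multiplexed cis-promoter reporter units; reporter mRNA read 24 h after dosing by RT-PCR, 6-FAM primer-extension labelling, HpaI digestion and capillary electrophoresis. Bidirectional fit versus DMSO baseline.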
# [14] = biological target: Hepatocyte nuclear factor 6 (Homo sapiens) (UniProt Q9UBC0); experiment: ATG_HNF6_CIS: Attagene CIS-FACTORIAL HepG2 Assay for human Hepatocyte Nuclear Factor 6 (HNF6) (AID 2282952); settings: HepG2 Attagene cis-factorial HNF6 reporter transcription; actives raise or lower the signal
# Sequence of Hepatocyte nuclear factor 6 (Homo sapiens) (Q9UBC0 whole entry, looked up): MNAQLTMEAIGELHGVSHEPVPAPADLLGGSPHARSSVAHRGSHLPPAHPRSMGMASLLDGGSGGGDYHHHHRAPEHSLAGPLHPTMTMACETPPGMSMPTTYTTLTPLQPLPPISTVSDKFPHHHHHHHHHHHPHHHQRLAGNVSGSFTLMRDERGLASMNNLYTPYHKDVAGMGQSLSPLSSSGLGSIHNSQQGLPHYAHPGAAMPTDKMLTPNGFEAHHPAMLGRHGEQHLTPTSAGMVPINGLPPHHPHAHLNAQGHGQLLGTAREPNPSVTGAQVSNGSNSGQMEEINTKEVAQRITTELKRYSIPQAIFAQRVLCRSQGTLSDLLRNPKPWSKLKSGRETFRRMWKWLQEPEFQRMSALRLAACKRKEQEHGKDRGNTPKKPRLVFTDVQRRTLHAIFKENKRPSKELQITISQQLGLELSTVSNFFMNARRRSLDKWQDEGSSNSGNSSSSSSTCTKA
# Procedure, shortened: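 Cells are HepG2 carrying transiently transfected cis-promoter reporter units. Treatment lasts 24 h, after which reporter transcripts are reverse-transcribed, amplified, FAM-labelled and sized by capillary electrophoresis. DMSO serves as baseline.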
# [15] = biological target: Heat shock factor protein 1 (Homo sapiens) (UniProt Q00613); experiment: ATG_HSE_CIS: Attagene CIS-FACTORIAL HepG2 Assay for human Heat Shock Transcription Factor 1 (HSE) (AID 2282953); settings: HepG2 HSE cis-reporter, Attagene RNA transcription; actives raise or lower the signal
# Sequence of Heat shock factor protein 1 (Homo sapiens) (Q00613 whole entry, looked up): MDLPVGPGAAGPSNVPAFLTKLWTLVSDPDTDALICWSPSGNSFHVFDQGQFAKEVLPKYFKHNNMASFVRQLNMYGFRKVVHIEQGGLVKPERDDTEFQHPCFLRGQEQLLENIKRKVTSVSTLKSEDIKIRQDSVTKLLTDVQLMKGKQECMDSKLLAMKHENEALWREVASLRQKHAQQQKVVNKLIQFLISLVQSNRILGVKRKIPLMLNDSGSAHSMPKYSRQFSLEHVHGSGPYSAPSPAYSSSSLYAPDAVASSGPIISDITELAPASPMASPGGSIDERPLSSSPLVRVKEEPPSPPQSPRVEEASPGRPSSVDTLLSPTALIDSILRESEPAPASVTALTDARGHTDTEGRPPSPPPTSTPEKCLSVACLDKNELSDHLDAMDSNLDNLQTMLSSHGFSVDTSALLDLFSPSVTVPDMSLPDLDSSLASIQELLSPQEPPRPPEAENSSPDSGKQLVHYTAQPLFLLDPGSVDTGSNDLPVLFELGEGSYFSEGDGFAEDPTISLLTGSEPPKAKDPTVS
# Procedure, shortened: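 Liver-derived HepG2 cells carry transiently introduced multiple reporter units governed by cis promoters. Reporter RNA measured 24 h post-dose through reverse transcription, PCR amplification, fluorescent labelling and capillary electrophoresis, normalised to DMSO.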
# [16] = ATG_M_61_CIS: Attagene CIS-FACTORIAL HepG2 Assay for M61 Transcription Factor (Internal Marker) (AID 2282937); settings: HepG2 Attagene CIS-FACTORIAL M61 internal marker reporter; actives raise or lower the signal
# Procedure, shortened: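 HepG2 cells transiently transfected with cis-element-driven multiple reporter transcription units, dosed for 24 h. Reporter mRNA measured by RT-PCR, 6-FAM primer-extension labelling, HpaI digestion and capillary electrophoresis; bidirectional fit versus DMSO baseline.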
# [17] = ATG_GRE_CIS: Attagene CIS-FACTORIAL HepG2 Assay for human Glucocorticoid Response Elements (GRE) (AID 2282947); settings: HepG2 GRE cis-reporter, Attagene multiplex mRNA; actives raise or lower the signal
# Procedure, shortened: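 HepG2 cells transiently transfected with multiple cis-promoter reporter units measure endogenous TF activity; 24 h compound exposure. Reporter mRNA quantified by RT-PCR, FAM labelling, HpaI digestion and capillary electrophoresis; bidirectional fit vs DMSO baseline.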
# [18] = ATG_MRE_CIS: Attagene CIS-FACTORIAL HepG2 Assay for human Metal Responsive Element (MRE) (AID 2282954); settings: HepG2 MRE cis-reporter transcription, Attagene multiplex; actives raise or lower the signal
# Procedure, shortened: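 HepG2 cells transiently transfected with multiple cis-element reporter units measure endogenous MTF1-driven transcription. After 24 h compound exposure, reporter mRNA is quantified by RT-PCR with 6-FAM labelling, HpaI digestion and capillary electrophoresis; bidirectional fits versus DMSO.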
smiles,measurement,setting,value
CC(=O)OCC=C(C)CCC=C(C)CCC=C(C)C,outcome,[1],inactive
same,outcome,[2],inactive
same,AC50,[3],183 µM (active)
same,AC50,[4],25.1 µM (active)
same,AC50,[5],179 µM (active)
same,AC50,[6],146 µM (active)
same,AC50,[7],128 µM (active)
same,AC50,[8],167 µM (active)
same,AC50,[9],164 µM (active)
same,AC50,[10],147 µM (active)
same,outcome,[11],inactive
same,outcome,[12],inactive
same,outcome,[13],inactive
same,outcome,[14],inactive
same,AC50,[15],72.3 µM (active)
[Na+],outcome,[1],inactive
same,outcome,[16],inactive
same,outcome,[2],inactive
same,outcome,[3],inactive
same,outcome,[4],inactive
same,outcome,[5],inactive
same,outcome,[6],inactive
same,outcome,[7],inactive
same,outcome,[8],inactive
same,outcome,[9],inactive
same,outcome,[17],inactive
same,outcome,[10],inactive
same,outcome,[12],inactive
same,outcome,[13],inactive
same,outcome,[14],inactive
same,outcome,[15],inactive
same,outcome,[18],inactive
CCCCCCCCCCCCCCCCCC(=O)OCCCCCCCCCCCCCC(C)C,outcome,[1],inactive
same,outcome,[16],inactive
same,outcome,[2],inactive
same,outcome,[3],inactive
same,AC50,[4],28.7 µM (active)
same,outcome,[5],inactive
same,outcome,[7],inactive
same,outcome,[8],inactive
same,outcome,[9],inactive
same,outcome,[17],inactive
same,outcome,[10],inactive
same,outcome,[11],inactive
same,outcome,[12],inactive
same,outcome,[13],inactive
same,outcome,[14],inactive
same,outcome,[15],inactive
same,outcome,[18],inactive
CCCCCC(=O)O[C@]1(C(C)=O)CC[C@H]2[C@@H]3CCC4=CC(=O)CC[C@]4(C)[C@H]3CC[C@@]21C,outcome,[1],inactive
same,outcome,[16],inactive
same,outcome,[2],inactive
same,outcome,[3],inactive
same,outcome,[4],inactive
same,outcome,[5],inactive
same,outcome,[6],inactive
same,outcome,[7],inactive
same,outcome,[8],inactive
same,AC50,[9],57.7 µM (active)
same,AC50,[17],55.1 µM (active)
same,AC50,[10],16.3 µM (active)
same,outcome,[12],inactive
same,AC50,[13],33.2 µM (active)
same,outcome,[14],inactive
same,AC50,[15],32 µM (active)
same,AC50,[18],13 µM (active)
Cc1ccc(C(C)(C)O)cc1,outcome,[1],inactive
same,outcome,[2],inactive
same,outcome,[3],inactive
same,outcome,[4],inactive
same,outcome,[5],inactive
same,outcome,[6],inactive
same,outcome,[7],inactive
same,outcome,[8],inactive
same,outcome,[9],inactive
same,outcome,[17],inactive
same,outcome,[10],inactive
same,outcome,[11],inactive
same,outcome,[12],inactive
same,outcome,[13],inactive
same,outcome,[14],inactive
same,outcome,[15],inactive
same,outcome,[18],inactive
O=[N+]([O-])c1cc(N(CCO)CCO)ccc1NCCO,outcome,[1],inactive
same,outcome,[2],inactive
same,outcome,[3],inactive
same,outcome,[4],inactive
same,outcome,[5],inactive
same,outcome,[6],inactive
same,outcome,[7],inactive
same,outcome,[8],inactive
same,outcome,[9],inactive
same,outcome,[10],inactive
same,outcome,[11],inactive
same,outcome,[12],inactive
same,outcome,[13],inactive
same,outcome,[14],inactive
same,outcome,[15],inactive
same,outcome,[18],inactive
